Test results published in article PMC7862700, “An all-to-all approach to the identification of sequence-specific readers for epigenetic DNA modifications on cytosine”.

Key:
Experiment in all cases: DAPPL (digital affinity profiling via proximity ligation, sequencing); 10 mM Tris-HCl pH 7.5, 50 mM NaCl, 1 mM DTT, 4% glycerol, room temperature, 30 min; GST-TFs on glutathione beads, 16-mer random dsDNA library, 0.1% formaldehyde crosslink after washing; high values mean tight binding
Conditions in all cases: protein: recombinant; tags: N-terminal GST; dsDNA, one strand shown
ELK1 = target: T1, ELK1 (Homo sapiens, UniProt P19419 1-428)
T1 sequence: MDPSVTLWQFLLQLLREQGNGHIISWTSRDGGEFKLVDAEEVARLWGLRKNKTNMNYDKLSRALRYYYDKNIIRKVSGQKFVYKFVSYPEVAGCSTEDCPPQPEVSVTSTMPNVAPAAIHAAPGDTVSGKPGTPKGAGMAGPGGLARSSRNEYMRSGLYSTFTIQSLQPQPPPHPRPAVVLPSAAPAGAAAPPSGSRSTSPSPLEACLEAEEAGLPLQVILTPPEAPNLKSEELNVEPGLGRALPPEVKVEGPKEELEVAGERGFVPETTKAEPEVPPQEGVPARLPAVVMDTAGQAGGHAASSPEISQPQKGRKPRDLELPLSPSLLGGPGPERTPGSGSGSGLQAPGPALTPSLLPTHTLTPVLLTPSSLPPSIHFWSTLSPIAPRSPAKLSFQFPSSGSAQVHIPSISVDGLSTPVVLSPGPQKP
Method in brief: (§1)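 A tag-only sample was pooled with DNA-barcoded human transcription factors that had been expressed in yeast as GST fusions and captured on glutathione beads. The pools were incubated for 30 min at room temperature with 200 nmole of a random double-stranded 16-mer DNA library in Tris/NaCl/DTT/glycerol buffer, then washed, crosslinked with 0.1% formaldehyde, proximity-ligated (BsaI/T4 ligase, 1 h, 37 °C), PCR-amplified and sequenced on an Illumina NextSeq500. Binding signal is each hexamer's read frequency for a factor divided by its frequency for the tag-only sample.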

GABPA = target: T2, GABPA (Homo sapiens, UniProt Q06546 1-454)
T2 sequence: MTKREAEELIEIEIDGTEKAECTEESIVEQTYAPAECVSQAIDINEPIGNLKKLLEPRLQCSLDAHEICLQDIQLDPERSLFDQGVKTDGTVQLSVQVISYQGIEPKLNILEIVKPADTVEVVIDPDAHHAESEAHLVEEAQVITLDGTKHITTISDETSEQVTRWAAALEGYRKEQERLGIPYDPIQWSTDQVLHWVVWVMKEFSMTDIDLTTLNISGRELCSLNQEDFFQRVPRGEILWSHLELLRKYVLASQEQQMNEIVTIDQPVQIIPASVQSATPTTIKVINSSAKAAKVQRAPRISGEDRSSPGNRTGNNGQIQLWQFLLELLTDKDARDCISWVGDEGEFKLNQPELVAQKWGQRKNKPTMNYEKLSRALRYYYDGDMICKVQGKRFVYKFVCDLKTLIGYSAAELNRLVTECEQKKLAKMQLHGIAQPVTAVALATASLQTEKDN
Method in brief: as §1

ERG = target: T3, ERG (Homo sapiens, UniProt P11308 1-479)
T3 sequence: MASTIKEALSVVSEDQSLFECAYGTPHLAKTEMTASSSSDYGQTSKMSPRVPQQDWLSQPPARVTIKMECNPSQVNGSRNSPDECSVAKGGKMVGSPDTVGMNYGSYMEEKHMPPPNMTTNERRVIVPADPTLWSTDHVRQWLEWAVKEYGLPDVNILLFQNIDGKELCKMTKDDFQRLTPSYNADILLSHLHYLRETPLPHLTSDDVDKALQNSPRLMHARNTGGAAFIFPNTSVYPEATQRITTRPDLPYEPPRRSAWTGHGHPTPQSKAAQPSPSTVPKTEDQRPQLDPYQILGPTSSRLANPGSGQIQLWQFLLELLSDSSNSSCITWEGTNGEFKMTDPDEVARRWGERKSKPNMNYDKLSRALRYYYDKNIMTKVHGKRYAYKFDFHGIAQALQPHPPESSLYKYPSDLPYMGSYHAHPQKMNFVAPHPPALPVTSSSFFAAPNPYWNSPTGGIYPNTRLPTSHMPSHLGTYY
Method in brief: as §1

ELF1 = ELF1 (Homo sapiens, UniProt P32519 1-619)
Method in brief: as §1

EHF = target: T4, EHF (Homo sapiens, UniProt Q9NZC4 1-300)
T4 sequence: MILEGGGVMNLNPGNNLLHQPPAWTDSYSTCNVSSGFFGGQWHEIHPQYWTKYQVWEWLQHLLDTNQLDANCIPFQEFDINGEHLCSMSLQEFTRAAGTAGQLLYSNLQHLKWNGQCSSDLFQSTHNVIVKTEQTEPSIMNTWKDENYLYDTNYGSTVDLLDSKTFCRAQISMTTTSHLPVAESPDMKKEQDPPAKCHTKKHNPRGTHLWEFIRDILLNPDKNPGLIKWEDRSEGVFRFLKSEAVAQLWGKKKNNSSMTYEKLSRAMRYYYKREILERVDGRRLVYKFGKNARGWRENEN
Method in brief: as §1

SPIB = SPIB (Homo sapiens, UniProt Q01892 1-262)
Method in brief: as §1

FEV = target: T5, FEV (Homo sapiens, UniProt Q99581 1-238)
T5 sequence: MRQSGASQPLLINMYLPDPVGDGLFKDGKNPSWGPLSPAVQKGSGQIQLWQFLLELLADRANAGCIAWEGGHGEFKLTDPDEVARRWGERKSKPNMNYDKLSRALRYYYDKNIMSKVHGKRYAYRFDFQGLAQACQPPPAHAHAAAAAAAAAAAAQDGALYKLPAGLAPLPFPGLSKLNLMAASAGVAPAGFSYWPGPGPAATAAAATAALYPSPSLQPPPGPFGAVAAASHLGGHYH
Method in brief: as §1

ETV5 = ETV5 (Homo sapiens, UniProt P41161 1-510)
Method in brief: as §1

ELF4 = ELF4 (Homo sapiens, UniProt Q99607 1-663)
Method in brief: as §1

ETV2 = target: T6, ETV2 (Homo sapiens, UniProt O00321 1-342)
T6 sequence: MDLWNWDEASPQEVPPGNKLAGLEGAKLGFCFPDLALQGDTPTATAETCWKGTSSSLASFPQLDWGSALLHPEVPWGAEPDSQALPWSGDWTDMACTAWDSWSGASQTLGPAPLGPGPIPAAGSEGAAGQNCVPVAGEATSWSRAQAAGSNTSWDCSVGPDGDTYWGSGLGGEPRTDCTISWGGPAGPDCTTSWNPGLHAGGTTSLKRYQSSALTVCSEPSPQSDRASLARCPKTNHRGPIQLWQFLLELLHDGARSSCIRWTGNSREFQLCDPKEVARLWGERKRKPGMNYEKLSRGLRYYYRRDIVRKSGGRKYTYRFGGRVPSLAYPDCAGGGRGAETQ
Method in brief: as §1

ELF3 = target: T7, ELF3 (Homo sapiens, UniProt P78545 1-371)
T7 sequence: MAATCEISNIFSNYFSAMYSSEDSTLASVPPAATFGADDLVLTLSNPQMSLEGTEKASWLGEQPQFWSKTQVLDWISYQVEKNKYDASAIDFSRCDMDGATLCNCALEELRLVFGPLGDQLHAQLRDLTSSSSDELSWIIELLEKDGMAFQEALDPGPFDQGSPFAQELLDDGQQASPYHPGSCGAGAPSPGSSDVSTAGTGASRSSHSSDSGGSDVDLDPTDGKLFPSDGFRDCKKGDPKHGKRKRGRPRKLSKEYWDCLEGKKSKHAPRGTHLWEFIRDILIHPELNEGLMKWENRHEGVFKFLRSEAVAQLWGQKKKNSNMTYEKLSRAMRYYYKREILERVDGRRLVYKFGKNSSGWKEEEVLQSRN
Method in brief: as §1

ETV1 = ETV1 (Homo sapiens, UniProt P50549 1-477)
Method in brief: as §1

ERF = target: T8, ERF (Homo sapiens, UniProt P50548 1-548)
T8 sequence: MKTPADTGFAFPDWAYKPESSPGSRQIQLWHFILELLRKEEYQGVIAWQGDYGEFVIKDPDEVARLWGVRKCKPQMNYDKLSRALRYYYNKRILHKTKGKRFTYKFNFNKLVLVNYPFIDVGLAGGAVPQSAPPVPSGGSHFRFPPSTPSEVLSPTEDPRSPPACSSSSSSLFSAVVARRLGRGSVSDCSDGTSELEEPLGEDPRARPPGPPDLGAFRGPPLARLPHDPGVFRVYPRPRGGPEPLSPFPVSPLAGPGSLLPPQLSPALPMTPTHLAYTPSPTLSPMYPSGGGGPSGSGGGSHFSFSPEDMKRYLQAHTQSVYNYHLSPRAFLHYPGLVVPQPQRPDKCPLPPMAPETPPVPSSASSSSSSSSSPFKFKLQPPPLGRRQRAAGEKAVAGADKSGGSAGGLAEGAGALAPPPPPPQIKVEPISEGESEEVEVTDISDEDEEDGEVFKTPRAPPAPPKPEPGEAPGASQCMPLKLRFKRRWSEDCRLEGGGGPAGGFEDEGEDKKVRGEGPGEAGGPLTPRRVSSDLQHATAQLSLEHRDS
Method in brief: as §1

ETV3L = target: T9, ETV3L (Homo sapiens, UniProt Q6ZN32 1-361)
T9 sequence: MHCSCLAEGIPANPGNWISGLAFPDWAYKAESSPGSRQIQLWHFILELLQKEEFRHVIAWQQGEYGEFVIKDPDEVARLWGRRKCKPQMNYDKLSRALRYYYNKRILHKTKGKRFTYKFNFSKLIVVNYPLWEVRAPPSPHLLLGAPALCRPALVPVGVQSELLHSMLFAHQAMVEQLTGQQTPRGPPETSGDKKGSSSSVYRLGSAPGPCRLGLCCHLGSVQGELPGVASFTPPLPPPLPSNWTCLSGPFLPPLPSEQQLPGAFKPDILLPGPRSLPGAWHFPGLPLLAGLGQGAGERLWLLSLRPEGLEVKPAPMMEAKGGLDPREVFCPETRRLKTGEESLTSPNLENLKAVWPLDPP
Method in brief: as §1

ETS2 = target: T10, ETS2 (Homo sapiens, UniProt P15036 1-469)
T10 sequence: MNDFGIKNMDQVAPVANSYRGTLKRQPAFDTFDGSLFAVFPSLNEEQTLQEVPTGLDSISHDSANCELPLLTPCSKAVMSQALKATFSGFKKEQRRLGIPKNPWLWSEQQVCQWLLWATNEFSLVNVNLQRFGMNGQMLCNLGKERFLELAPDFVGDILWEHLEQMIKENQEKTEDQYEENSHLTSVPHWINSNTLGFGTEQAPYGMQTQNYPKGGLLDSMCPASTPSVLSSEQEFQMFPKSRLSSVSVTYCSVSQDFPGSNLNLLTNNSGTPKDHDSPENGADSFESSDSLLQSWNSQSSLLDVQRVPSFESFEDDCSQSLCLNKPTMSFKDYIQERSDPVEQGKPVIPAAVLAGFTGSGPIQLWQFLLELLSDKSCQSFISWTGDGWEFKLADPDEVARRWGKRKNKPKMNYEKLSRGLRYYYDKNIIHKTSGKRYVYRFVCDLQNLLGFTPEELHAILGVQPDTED
Method in brief: as §1

SPDEF = target: T11, SPDEF (Homo sapiens, UniProt O95238 1-335)
T11 sequence: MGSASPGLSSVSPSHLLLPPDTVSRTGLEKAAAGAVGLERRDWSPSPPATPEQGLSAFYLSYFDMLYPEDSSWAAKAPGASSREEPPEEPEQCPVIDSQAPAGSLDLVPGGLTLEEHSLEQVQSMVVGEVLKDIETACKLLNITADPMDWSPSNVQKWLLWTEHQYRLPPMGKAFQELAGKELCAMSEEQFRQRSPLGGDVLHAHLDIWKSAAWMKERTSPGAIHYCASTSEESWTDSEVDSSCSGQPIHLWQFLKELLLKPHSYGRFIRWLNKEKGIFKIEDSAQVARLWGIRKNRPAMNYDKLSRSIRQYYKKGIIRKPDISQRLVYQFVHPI
Method in brief: as §1

ETV7 = target: T12, ETV7 (Homo sapiens, UniProt Q9Y603 1-341)
T12 sequence: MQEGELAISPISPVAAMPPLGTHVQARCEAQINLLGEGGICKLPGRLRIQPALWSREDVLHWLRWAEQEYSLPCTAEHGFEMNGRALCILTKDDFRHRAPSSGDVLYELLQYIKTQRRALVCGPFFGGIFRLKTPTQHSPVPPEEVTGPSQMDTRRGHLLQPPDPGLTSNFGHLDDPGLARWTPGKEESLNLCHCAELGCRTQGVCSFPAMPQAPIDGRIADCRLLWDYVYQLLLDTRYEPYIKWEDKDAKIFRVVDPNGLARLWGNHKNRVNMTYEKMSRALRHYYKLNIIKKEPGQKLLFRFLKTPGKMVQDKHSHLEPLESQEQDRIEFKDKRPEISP
Method in brief: as §1

ETV3 = target: T13, ETV3 (Homo sapiens, UniProt P41162-2 1-143)
T13 sequence: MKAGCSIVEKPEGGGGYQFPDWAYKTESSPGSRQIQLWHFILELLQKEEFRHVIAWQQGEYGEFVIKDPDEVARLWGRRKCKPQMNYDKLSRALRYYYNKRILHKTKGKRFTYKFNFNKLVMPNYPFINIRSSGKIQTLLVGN
Method in brief: as §1

ETV6 = ETV6 (Homo sapiens, UniProt P41212 1-452)
Method in brief: as §1

ETV5, sequence (P41161 whole entry): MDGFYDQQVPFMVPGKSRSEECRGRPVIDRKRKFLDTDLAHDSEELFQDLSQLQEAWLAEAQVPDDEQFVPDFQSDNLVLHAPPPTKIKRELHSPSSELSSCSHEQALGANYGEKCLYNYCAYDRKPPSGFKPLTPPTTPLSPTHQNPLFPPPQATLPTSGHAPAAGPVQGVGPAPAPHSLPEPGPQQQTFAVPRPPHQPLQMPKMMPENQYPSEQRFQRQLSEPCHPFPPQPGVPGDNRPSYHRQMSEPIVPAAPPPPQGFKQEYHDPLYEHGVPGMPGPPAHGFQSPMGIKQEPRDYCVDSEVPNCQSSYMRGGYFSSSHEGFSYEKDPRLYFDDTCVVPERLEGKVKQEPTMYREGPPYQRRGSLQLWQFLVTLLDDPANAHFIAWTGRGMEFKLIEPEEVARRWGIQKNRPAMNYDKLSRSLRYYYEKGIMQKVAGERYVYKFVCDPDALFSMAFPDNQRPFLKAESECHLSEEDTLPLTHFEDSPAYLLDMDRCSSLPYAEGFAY
ELF4, sequence (Q99607 whole entry): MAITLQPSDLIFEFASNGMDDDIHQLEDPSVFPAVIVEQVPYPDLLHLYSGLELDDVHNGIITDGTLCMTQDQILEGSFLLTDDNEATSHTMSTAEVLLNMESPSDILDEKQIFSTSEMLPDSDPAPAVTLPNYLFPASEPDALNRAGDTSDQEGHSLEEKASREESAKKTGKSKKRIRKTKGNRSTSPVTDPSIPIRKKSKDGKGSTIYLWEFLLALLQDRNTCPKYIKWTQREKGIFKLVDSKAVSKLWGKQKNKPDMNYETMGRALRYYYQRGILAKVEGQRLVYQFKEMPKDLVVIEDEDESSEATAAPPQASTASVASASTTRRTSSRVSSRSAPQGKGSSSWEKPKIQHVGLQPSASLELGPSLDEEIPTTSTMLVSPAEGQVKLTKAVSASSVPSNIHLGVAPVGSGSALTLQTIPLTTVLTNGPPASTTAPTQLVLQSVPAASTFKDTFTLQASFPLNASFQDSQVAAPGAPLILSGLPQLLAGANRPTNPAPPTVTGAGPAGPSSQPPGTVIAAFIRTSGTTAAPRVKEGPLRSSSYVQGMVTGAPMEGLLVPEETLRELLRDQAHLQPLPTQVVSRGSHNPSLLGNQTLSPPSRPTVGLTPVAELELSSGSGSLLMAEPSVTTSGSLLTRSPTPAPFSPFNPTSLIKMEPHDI
ETV6, sequence (P41212 whole entry): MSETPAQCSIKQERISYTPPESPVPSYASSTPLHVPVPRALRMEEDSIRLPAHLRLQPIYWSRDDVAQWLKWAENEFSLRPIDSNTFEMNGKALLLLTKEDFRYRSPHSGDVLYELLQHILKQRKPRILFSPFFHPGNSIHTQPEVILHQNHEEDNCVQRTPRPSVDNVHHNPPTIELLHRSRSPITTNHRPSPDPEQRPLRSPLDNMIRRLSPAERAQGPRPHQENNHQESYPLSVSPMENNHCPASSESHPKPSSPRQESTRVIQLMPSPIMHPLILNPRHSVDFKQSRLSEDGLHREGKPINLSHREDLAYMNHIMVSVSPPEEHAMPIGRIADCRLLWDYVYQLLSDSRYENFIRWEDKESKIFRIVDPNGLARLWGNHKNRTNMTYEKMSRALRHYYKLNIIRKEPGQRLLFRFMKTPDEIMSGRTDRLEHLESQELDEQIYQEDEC
ETV1, sequence (P50549 whole entry): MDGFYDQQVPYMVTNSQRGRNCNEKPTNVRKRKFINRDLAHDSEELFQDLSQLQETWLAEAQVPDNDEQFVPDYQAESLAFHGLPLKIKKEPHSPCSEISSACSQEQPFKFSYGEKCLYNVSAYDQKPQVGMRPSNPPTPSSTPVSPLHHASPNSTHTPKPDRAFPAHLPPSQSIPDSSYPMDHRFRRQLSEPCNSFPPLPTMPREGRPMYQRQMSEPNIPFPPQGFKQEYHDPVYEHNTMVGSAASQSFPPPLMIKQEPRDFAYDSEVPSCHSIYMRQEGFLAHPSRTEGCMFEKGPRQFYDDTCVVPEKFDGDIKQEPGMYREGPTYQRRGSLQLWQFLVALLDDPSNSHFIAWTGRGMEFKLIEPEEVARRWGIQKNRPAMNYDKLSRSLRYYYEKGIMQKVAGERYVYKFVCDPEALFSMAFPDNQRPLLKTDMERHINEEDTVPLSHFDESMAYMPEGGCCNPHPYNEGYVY
SPIB, sequence (Q01892 whole entry): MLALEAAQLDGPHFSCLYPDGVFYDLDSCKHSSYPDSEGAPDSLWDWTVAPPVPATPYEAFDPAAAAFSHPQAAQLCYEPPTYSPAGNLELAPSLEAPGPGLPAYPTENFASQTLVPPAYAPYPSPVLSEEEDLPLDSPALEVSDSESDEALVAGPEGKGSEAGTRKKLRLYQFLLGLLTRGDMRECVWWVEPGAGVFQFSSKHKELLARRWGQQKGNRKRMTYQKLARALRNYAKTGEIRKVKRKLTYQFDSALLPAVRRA
ELF1, sequence (P32519 whole entry): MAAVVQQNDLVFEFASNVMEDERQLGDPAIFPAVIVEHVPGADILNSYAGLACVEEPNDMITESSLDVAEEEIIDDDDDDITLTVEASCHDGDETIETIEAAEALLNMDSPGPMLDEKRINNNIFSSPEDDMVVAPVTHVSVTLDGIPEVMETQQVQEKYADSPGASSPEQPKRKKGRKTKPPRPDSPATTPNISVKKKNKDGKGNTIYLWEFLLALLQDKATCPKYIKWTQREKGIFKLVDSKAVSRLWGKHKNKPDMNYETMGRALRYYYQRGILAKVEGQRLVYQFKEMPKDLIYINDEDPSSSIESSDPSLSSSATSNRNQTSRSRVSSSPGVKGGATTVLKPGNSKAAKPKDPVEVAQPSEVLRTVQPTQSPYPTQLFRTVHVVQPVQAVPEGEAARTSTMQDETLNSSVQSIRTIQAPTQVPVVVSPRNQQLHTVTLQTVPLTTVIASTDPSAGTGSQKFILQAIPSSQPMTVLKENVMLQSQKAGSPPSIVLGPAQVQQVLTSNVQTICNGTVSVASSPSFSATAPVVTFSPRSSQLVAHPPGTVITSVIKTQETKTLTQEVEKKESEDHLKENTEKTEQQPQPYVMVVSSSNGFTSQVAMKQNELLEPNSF

CCCGTC
binding signal (ELK1): 1.1 fold enrichment (6-mer frequency, TF over GST control)
binding signal (GABPA): 1.01 fold enrichment (6-mer frequency, TF over GST control)
binding signal (ERG): 1.1 fold enrichment (6-mer frequency, TF over GST control)
binding signal (ELF1): 1.13 fold enrichment (6-mer frequency, TF over GST control)
binding signal (EHF): 1.09 fold enrichment (6-mer frequency, TF over GST control)
binding signal (SPIB): 1.05 fold enrichment (6-mer frequency, TF over GST control)
binding signal (FEV): 1.09 fold enrichment (6-mer frequency, TF over GST control)
binding signal (ETV5): 1.08 fold enrichment (6-mer frequency, TF over GST control)
binding signal (ELF4): 1.07 fold enrichment (6-mer frequency, TF over GST control)
binding signal (ETV2): 1.32 fold enrichment (6-mer frequency, TF over GST control)
binding signal (ELF3): 1.03 fold enrichment (6-mer frequency, TF over GST control)
binding signal (ETV1): 1.1 fold enrichment (6-mer frequency, TF over GST control)
binding signal (ERF): 1.14 fold enrichment (6-mer frequency, TF over GST control)
binding signal (ETV3L): 1 fold enrichment (6-mer frequency, TF over GST control)
binding signal (ETS2): 1.04 fold enrichment (6-mer frequency, TF over GST control)
binding signal (SPDEF): 1.12 fold enrichment (6-mer frequency, TF over GST control)
binding signal (ETV7): 1.16 fold enrichment (6-mer frequency, TF over GST control)
binding signal (ETV3): 1.03 fold enrichment (6-mer frequency, TF over GST control)
binding signal (ETV6): 1.07 fold enrichment (6-mer frequency, TF over GST control)
